Assay in all cases: NCI-60 one-dose screen, 48 h (100 = growth as untreated, 0 = no growth, -100 = all killed)
In one experiment the test system is DU-145 prostate. Conditions: 10 µM unless noted.
A further experiment relates to K-562 leukemia. Conditions: 10 µM unless noted.
A further experiment deals with MALME-3M melanoma. The conditions noted are these: 10 µM unless noted.
For the next experiment, the system named is MDA-MB-231 breast. Conditions: 10 µM unless noted.
The subject of another experiment is RXF 393 renal. The conditions noted are these: 10 µM unless noted.
For the next experiment, the system named is SF-268 CNS. The conditions noted are these: 10 µM unless noted.
The next experiment deals with SF-295 CNS. The conditions noted are these: 10 µM unless noted.
The test system of the next experiment is SF-539 CNS. The conditions noted are these: 10 µM unless noted.
In the next experiment the test system is UACC-257 melanoma. Conditions: 10 µM.
For the next experiment, the system named is M14 melanoma. Conditions: 10 µM unless noted.

The panel holds about 83,000 compounds, 20% with a hit somewhere; the sample as a whole holds those more often.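 Single-dose data. Exposure time 48 hours. Values below 10 considered active.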 Values without a mark were called inactive. Calls of active or inactive are those of the source.

As for `Nc1c(C(=O)Nc2c(Cl)cccc2Cl)sc2nc3c(cc12)CCCCC3`, the growth in the experiment with DU-145 prostate is 70.4%; in the experiment with K-562 leukemia it was 24.1%; with MALME-3M melanoma it was 61.5%; with MDA-MB-231 breast, 63.4%; in the experiment on RXF 393 renal it was 3.29% (active); with SF-268 CNS it was 60.5%. The growth is 54.4% in the experiment with SF-295 CNS, 38.2% in the experiment on SF-539 CNS, 50.7% with UACC-257 melanoma and 43.8% with M14 melanoma.
As to `COc1cc(/C=C2\CCCC3=C2NC(C)=NC3c2cc(OC)c(OC)c(OC)c2)cc(OC)c1OC` (stereo not given), the growth was 4.92% (active) in the experiment on DU-145 prostate; 11.1% with K-562 leukemia; 30.2% in the experiment on MALME-3M melanoma; 13% in the experiment on MDA-MB-231 breast; 22.7% in the experiment on RXF 393 renal; 21.2% in the experiment with SF-268 CNS. The growth with SF-295 CNS is -25% (active); in the experiment with SF-539 CNS it was 13.5%; in the experiment with UACC-257 melanoma, 43.8%; with M14 melanoma, -42% (active).
Consider `Cc1cc(N/C=c2\sc3ncnn3c2=O)no1`, for which the growth in the experiment on DU-145 prostate is 93.7%; in the experiment with K-562 leukemia, 98.5%; in the experiment on MALME-3M melanoma it was 87.3%; with MDA-MB-231 breast it was 102%; in the experiment with RXF 393 renal it was 113%; in the experiment with SF-268 CNS, 90.1%. Further, the growth with SF-295 CNS is 99%; with SF-539 CNS, 107%; in the experiment on UACC-257 melanoma it was 105%; with M14 melanoma, 92.8%.
Take `O=C(CNC1CCCCC1)Nc1ccc(-c2nc3ccccc3s2)cc1`: the growth in the experiment on DU-145 prostate is 89.3%; with K-562 leukemia it was 49.5%; in the experiment with MALME-3M melanoma it was 105%; in the experiment on MDA-MB-231 breast, 46.2%; in the experiment on RXF 393 renal it was 68.5%; with SF-268 CNS it was 78.4%. The growth in the experiment on SF-295 CNS is 85.9%; with SF-539 CNS, 87.5%; in the experiment on UACC-257 melanoma, 105%; with M14 melanoma, 89.4%.
For the compound `COc1ccc(-n2c(C)cc(-c3ccccc3)c2C)cc1`, the growth is 73.9% in the experiment on DU-145 prostate; 15.6% with K-562 leukemia; 36.9% with MALME-3M melanoma; 6.48% (active) in the experiment with MDA-MB-231 breast; 10.1% in the experiment with RXF 393 renal; 75.5% with SF-268 CNS. The growth in the experiment on SF-295 CNS is 34.1%; in the experiment with SF-539 CNS, 62%; in the experiment with UACC-257 melanoma, 40.3%; in the experiment on M14 melanoma, 15.9%.
Consider `C=CCOc1cccc(/C=C/C(=O)c2sc(Nc3cccnc3)nc2C)c1`, for which the growth was 38.4% in the experiment with DU-145 prostate; 28.9% in the experiment on K-562 leukemia; 94.6% with MALME-3M melanoma; 95.4% with MDA-MB-231 breast; 83.5% in the experiment with RXF 393 renal; 81.7% in the experiment on SF-268 CNS. Besides, the growth in the experiment on SF-295 CNS was 88.5%; in the experiment with SF-539 CNS it was 76.7%; with UACC-257 melanoma, 97.2%; in the experiment on M14 melanoma it was 71.2%.
Take `COC1=CC(c2ccc[nH]2)=N/C1=C\c1[nH]c(C)c(C(=O)CCC(=O)Oc2ccc3c(c2)CCC2C3CC[C@]3(C)[C@@H](O)CC[C@@H]23)c1C` (stereo not given in full): the growth with DU-145 prostate is 0.722% (active); in the experiment on K-562 leukemia it was -18% (active); in the experiment with MALME-3M melanoma, 9.7% (active); with MDA-MB-231 breast it was -64.2% (active); with RXF 393 renal, -6.4% (active); in the experiment with SF-268 CNS, 3.8% (active). For the same compound, the growth with SF-295 CNS was 20.3%; in the experiment on SF-539 CNS it was -18.9% (active); with UACC-257 melanoma it was 82.4%; in the experiment with M14 melanoma, -50.8% (active).
On to `CCn1cc(C(=O)O)c(=O)c2cc(F)c(N3CCN(S(=O)(=O)c4ccc(OC)c(OC)c4)CC3)cc21`, for which the growth in the experiment with DU-145 prostate was 108%; in the experiment on K-562 leukemia, 101%; in the experiment with MALME-3M melanoma, 93.6%; in the experiment on MDA-MB-231 breast, 103%; with RXF 393 renal, 109%; with SF-268 CNS, 88.9%. Besides, the growth is 93.8% in the experiment with SF-295 CNS, 90.8% in the experiment with SF-539 CNS, 106% with UACC-257 melanoma and 44.1% in the experiment with M14 melanoma.
With `C=CCN=C1NC(=O)/C(=C/c2cc(C(C)(C)C)c(O)c(C(C)(C)C)c2)S1`, the growth with DU-145 prostate was 84%; in the experiment on K-562 leukemia, 30.8%; in the experiment with MALME-3M melanoma, 75.4%; with MDA-MB-231 breast, 86.8%; with RXF 393 renal, 62.4%; with SF-268 CNS it was 82%. In addition, the growth in the experiment on SF-295 CNS was 69.3%; with SF-539 CNS, 87.6%; in the experiment with UACC-257 melanoma, 93%; in the experiment with M14 melanoma, 52.4%.
Take `COc1cc(NCCCN=C(N)NC(N)=NC(C)C)c2ncccc2c1`: the growth in the experiment on DU-145 prostate is 106%; in the experiment with K-562 leukemia it was 44.6%; in the experiment with MALME-3M melanoma it was -24.2% (active); with MDA-MB-231 breast it was 64.9%; in the experiment on RXF 393 renal it was 94.8%; with SF-268 CNS, 44.1%. The growth with SF-295 CNS is 87.5%; in the experiment on SF-539 CNS it was 21.7%; with UACC-257 melanoma it was 45.1%; in the experiment on M14 melanoma it was 65.3%.
On to `COc1ccc(NC(=O)c2cc3ccccc3nc2Nc2cc(OC)c(OC)c(OC)c2)cc1`, for which the growth was 66.3% in the experiment on DU-145 prostate; 50.6% in the experiment on K-562 leukemia; 132% in the experiment on MALME-3M melanoma; 54.1% with MDA-MB-231 breast; 60.5% in the experiment with RXF 393 renal; 66.6% in the experiment on SF-268 CNS. The growth in the experiment with SF-295 CNS is 65.5%; with SF-539 CNS, 68.3%; with UACC-257 melanoma it was 83.6%; with M14 melanoma it was 55.1%.
Regarding `COC1=CC(c2ccc[nH]2)=N/C1=C\c1[nH]c(C)c(C(=O)CCCCC(=O)Nc2ccccc2)c1C`, the growth was 6.29% (active) in the experiment with DU-145 prostate; 62.4% in the experiment on K-562 leukemia; 87.7% in the experiment with MALME-3M melanoma; -10.1% (active) in the experiment with MDA-MB-231 breast; -63.9% (active) in the experiment with RXF 393 renal; 44.1% in the experiment on SF-268 CNS. Further, the growth with SF-295 CNS is -2.61% (active); with SF-539 CNS, 78.6%; in the experiment with UACC-257 melanoma, 74.4%; in the experiment on M14 melanoma, 13.1%.
